Assay results: PubChem BioAssay (NCATS)
Several values for one entry are separate records, joined by “and”; a condition that tells them apart may be missing. Equal entries are not always repeated. Inconclusive results are not listed. Entries that show only a call come without a potency. Activity calls are given as the source filed them. Unless noted, the call rests on the fitted dose curve; in most records, active means well fitted curve in the direction sought with a large enough effect; inconclusive means small, poorly fitted or top-dose-only effect, or another doubt; inactive means no such curve, though single readings can be large; an effect the other way counts as inactive or inconclusive.

Tests used:
[1] = qHTS profiling of the MIPE4 collection as inhibitors of Plasmodium falciparum (3D7) proliferation (AID 743344; call rule not given here); conditions: P. falciparum 3D7 in erythrocytes, SYBR Green DNA fluorescence, 72 h; at 28.5 µM unless noted
Method in brief: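 Erythrocytes infected with P. falciparum (0.3% parasitemia, 2.5% hematocrit) incubated with compounds 72 h at 37 C, 5% CO2. Lysis with saponin/Triton buffer containing SYBR Green I, overnight at room temperature in the dark; DNA fluorescence (485/535 nm) normalised to 0.29 uM artemisinin and DMSO.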

[2] = qHTS for differential inhibitors of proliferation of Plasmodium falciparum line W2 (AID 1883); conditions: Potency: Plasmodium falciparum W2 proliferation inhibition;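 further: potency means the concentration at half of the fitted maximal effect; parasites grown with compound for 72 h before lysis and staining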
[3] = Nrf2 qHTS screen for inhibitors: Validation (AID 493153; active means well fitted inhibition curve with a large enough effect in the main read-out, with a control signal flat, not every such curve was filed as active; further: potency means the concentration at half of the fitted maximal effect); conditions: Potency: luciferase luminescence; viability change: measured here: cytotoxicity max response
Method in brief: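 Dose-response validation uses reporter A549 cells with firefly luciferase under an antioxidant response element. Compounds stay on cells 18-24 h at 37°C, and luminescence indicates Nrf2-driven transcription.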

[4] = target: Glucocorticoid receptor (Homo sapiens) (UniProt P04150); experiment: qHTS assay for small molecule antagonists of glucocorticoid receptor signaling (AID 588533; active means well fitted inhibition curve with a large enough effect in the signal ratio, with a control signal flat, not every such curve was filed as active; the % refers to the signal ratio;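 further: cells stimulated with 2 nM dexamethasone as agonist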; further: potency means the concentration at half of the fitted maximal effect)
Method in brief: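 Antagonist-mode qHTS: compound titrations added to GRE-bla HeLa cells, then dexamethasone 2 nM final; 18 h, 37 C. CCF4 FRET fluorescence normalized to dexamethasone and DMSO; IC50 from Hill fit.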

[5] = target: Peroxisome proliferator-activated receptor delta (Homo sapiens) (UniProt Q03181); experiment: qHTS assay for small molecule agonists of peroxisome proliferator-activated receptor delta signaling (AID 588534; calls by dose curve)
Method in brief: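 Reporter cells were plated and held 5 hrs at 37 C before compounds were added. After 18 hrs at 37 C, CCF4 dye was loaded for 2 hrs at RT and fluorescence measured.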

[6] = Cell Viability - N2a (AID 540); conditions: N2a mouse neuroblastoma cell viability; at 92.2 µM (top of the series);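 further: cells exposed to compound for 40 h at 37 °C; nearly all actives have a fitted effect of over 45% in size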
Method in brief: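 First, 1500 N2a cells per well incubate 5 hr at 37 °C; next, compounds are added and incubated 40 hr at 37 °C; finally CellTiter-Glo is added and luminescence read after 20 min, with AC50 derived by Hill modeling.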

[7] = Cell Viability - NIH 3T3 (AID 541); conditions: NIH 3T3 cell viability, qHTS; at 92.2 µM (top of the series);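 further: cells exposed to compound for 40 hours; nearly all actives have a fitted effect of over 25% in size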
Method in brief: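 AC50 values reflect concentration-dependent loss of intracellular ATP in NIH 3T3 cells after 40 hr treatment in complete culture medium, quantified by luciferase-based luminescence.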

[8] = Cell Viability - Renal Proximal Tubule (AID 545);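 further: cells exposed to compound for 40 hours; nearly all actives have a fitted effect of over 40% in size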
Method in brief: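 Luminescent ATP signal (CellTiter-Glo) served as the viability read-out after 40 hr compound exposure of freshly isolated rat proximal tubule cells at 37 °C. Concentration-dependent ATP loss was fitted with the Hill equation to give AC50.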

[9] = Cellular Toxicity (caspase-3) Jurkat (AID 655);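 further: cells exposed to compound for 16 h at 37 °C before reading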
Method in brief: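 5000 Jurkat cells/well; compound 16 hr, 37 °C; Caspase-Glo 3/7 added, 20 min RT; luminescence read. Norm: DMSO = 0%, tamoxifen 100 uM = 100%. AC50, Hill model.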

[10] = Cellular Toxicity (caspase-3) Mesangial (AID 660);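 further: combined caspase 3 and 7 activity read by Caspase-Glo luminescence; cells exposed to compound for 16 h before the caspase read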
Method in brief: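 Concentration-response qHTS: compound-induced rise in caspase 3/7 luminescence in human mesangial cells after 16 h, normalized to DMSO and 100 uM tamoxifen controls.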

[11] = Cell Viability - LYMP2-006 (AID 978);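 further: cells exposed to compound for 24 hours; nearly all actives have a fitted effect of over 60% in size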
Method in brief: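 Cells are seeded at 2500 per well and rested 5 hr at 37 C. Compounds are added across a concentration series for 24 hr at 37 C, after which ATP is quantified by luciferase luminescence.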

[12] = Cell Viability - LYMP2-008 (AID 980); further: nearly all actives have a fitted effect of over 60% in size
Method in brief: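 Acute cytotoxicity is scored as concentration-dependent loss of cellular ATP in a human lymphoblastoid line after 24 hr treatment at 37 C. ATP is quantified by luciferase luminescence.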

[13] = Cell Viability - LYMP2-026 (AID 989); further: nearly all actives have a fitted effect of over 50% in size
Method in brief: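 Concentration-dependent loss of intracellular ATP in human lymphoblastoid cells after 24 hr at 37 C, quantified by luciferase luminescence. AC50 derived from standard Hill equation.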

[14] = Cell Viability - LYMP1-002 - Assay at 24 hr (AID 993)
Method in brief: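 qHTS, LYMP1-002 lymphoblastoid, 24 h cpd, 37 C, CellTiter-Glo ATP luminescence; AC50 via Hill eq.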

[15] = target: Thyroid hormone receptor beta (Homo sapiens) (UniProt P10828); experiment: qHTS assay for small molecule agonists of thyroid hormone receptor beta signaling (AID 588545; calls by dose curve)
Method in brief: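 Agonist-mode beta-lactamase reporter assay, HEK 293 cells, 2% charcoal/dextran FBS; cells plated 4 hrs, compound 18 hrs at 37 C, CCF4 2 hrs RT. Normalized to 10 nM T3 (100%) and DMSO (0%); Hill fit gives EC50, efficacy.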

[16] = qHTS assay for small molecule antagonists of retinoid X receptor alpha signaling (AID 588546; active means well fitted inhibition curve with a large enough effect in the signal ratio, with a control signal flat, not every such curve was filed as active; the % refers to the signal ratio;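 further: cells stimulated with 9-cis-retinoic acid as agonist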); conditions: HEK293T RXRa-UAS-bla, beta-lactamase ratio, antagonist mode; measured here: W530 green channel, cytotoxicity proxy
Method in brief: (§1)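 Beta-lactamase reporter inhibition, read as CCF4 fluorescence ratio (ex 405, em 460/530 nm) after 2 h at RT. HEK293T UAS-bla cells, 2500/well, were stimulated with 9-cis-RA at 500 or 100 nM final alongside test compound for 18 h at 37 C.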

[17] = target: Retinoic acid receptor RXR-alpha (Homo sapiens) (UniProt P19793); experiment: as above; conditions: HEK293T RXRa-UAS-bla, beta-lactamase ratio, antagonist mode
Method in brief: as §1

[18] = target: Thyroid hormone receptor beta (Homo sapiens) (UniProt P10828); experiment: qHTS assay for small molecule antagonists of thyroid hormone receptor beta signaling (AID 588547; active means well fitted inhibition curve with a large enough effect in the signal ratio, with a control signal flat, not every such curve was filed as active; the % refers to the signal ratio;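 further: cells stimulated with 0.4 nM T3 agonist during compound exposure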); conditions: TR-UAS-bla HEK293, beta-lactamase ratio, antagonist mode, 18 h
Method in brief: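 TR-UAS-bla GripTite HEK293 cells in 2% charcoal/dextran FBS medium; compounds 0.59 nM to 92 uM with T3 at 0.4nM final, 18 h at 37 C. Beta-lactamase read by CCF4 fluorescence (460/530 nm); Hill fits gave IC50 and efficacy.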

[19] = target: Tumor necrosis factor (Homo sapiens) (UniProt P01375); experiment: qHTS assay to identify small molecules that stimulate Tumor Necrosis Factor-alpha (TNF-alpha) secretion (AID 651757; active means well fitted curve in the direction sought with a large enough effect in the signal ratio; the % refers to the signal ratio)
Method in brief: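 Secreted TNF-alpha from compound-treated THP-1 cells (17 hrs, 37 C) was quantified with a homogeneous time-resolved fluorescence antibody assay.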

[20] = qHTS assay for small molecule agonists of the antioxidant response element (ARE) signaling pathway measured by Nrf2-dependant transcriptional activity (AID 720636; active means well fitted curve in the direction sought with a large enough effect in the repeat runs; an effect the other way counts as inactive or inconclusive)
Method in brief: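 First, ARE-luc HepG2 cells attached for 6 hr at 37 C in 1% dialyzed FBS medium. Next, compound or DMSO was added and incubated 16 hr. Finally, ONE-Glo reagent was added and luminescence measured after 30 min.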

Sequence of Thyroid hormone receptor beta (Homo sapiens) (P10828 whole entry, looked up): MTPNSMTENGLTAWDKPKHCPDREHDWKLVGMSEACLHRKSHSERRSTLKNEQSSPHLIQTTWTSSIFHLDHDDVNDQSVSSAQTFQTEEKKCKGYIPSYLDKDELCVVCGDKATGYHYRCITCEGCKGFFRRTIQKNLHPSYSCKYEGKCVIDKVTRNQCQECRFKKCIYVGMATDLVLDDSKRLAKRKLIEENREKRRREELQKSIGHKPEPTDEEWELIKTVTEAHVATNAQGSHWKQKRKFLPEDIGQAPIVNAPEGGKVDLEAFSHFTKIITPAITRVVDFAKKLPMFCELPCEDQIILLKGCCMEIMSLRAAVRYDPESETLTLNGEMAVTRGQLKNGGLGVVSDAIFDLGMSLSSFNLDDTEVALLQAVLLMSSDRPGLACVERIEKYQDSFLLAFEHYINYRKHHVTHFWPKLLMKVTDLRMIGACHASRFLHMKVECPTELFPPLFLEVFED
Sequence of Tumor necrosis factor (Homo sapiens) (P01375 whole entry, looked up): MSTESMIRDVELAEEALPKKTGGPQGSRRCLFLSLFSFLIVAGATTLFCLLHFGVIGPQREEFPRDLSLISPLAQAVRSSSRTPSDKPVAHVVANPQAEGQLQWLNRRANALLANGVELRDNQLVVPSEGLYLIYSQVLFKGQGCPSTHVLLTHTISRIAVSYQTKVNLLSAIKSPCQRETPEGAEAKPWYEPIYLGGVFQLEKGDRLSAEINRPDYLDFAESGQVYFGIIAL
Sequence of Retinoic acid receptor RXR-alpha (Homo sapiens) (P19793 whole entry, looked up): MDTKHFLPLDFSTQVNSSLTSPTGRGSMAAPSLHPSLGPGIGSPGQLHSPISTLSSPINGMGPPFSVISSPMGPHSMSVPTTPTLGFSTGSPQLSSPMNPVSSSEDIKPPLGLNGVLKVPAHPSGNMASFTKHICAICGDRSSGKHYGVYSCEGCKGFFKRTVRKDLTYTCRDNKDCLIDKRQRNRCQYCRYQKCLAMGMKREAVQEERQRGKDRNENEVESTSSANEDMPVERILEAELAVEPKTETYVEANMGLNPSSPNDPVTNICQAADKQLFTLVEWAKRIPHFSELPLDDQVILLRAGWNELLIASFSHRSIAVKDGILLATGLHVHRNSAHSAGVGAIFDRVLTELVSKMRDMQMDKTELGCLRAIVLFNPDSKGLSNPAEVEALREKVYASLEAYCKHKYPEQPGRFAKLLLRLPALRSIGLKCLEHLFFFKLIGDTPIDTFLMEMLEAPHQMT
Sequence of Glucocorticoid receptor (Homo sapiens) (P04150 whole entry, looked up): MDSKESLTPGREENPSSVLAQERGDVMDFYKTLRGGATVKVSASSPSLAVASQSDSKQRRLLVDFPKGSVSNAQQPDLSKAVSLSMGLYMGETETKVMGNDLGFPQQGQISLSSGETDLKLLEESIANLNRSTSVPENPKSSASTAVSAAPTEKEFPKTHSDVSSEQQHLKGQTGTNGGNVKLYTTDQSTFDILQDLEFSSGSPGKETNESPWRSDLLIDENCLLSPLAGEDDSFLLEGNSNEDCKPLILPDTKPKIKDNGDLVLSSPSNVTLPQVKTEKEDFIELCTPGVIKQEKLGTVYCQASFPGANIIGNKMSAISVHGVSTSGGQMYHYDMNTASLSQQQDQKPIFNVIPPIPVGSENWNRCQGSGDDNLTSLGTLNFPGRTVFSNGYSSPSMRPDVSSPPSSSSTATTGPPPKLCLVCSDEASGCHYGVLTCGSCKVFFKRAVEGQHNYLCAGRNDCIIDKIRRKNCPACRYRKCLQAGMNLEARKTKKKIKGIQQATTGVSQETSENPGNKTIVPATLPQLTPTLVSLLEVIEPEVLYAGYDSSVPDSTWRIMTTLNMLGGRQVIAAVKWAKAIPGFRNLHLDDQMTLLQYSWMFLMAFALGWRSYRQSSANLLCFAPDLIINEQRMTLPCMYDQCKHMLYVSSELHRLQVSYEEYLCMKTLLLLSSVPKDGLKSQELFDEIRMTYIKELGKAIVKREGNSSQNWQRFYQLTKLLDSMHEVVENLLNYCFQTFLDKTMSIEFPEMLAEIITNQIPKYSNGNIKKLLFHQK
Sequence of Peroxisome proliferator-activated receptor delta (Homo sapiens) (Q03181 whole entry, looked up): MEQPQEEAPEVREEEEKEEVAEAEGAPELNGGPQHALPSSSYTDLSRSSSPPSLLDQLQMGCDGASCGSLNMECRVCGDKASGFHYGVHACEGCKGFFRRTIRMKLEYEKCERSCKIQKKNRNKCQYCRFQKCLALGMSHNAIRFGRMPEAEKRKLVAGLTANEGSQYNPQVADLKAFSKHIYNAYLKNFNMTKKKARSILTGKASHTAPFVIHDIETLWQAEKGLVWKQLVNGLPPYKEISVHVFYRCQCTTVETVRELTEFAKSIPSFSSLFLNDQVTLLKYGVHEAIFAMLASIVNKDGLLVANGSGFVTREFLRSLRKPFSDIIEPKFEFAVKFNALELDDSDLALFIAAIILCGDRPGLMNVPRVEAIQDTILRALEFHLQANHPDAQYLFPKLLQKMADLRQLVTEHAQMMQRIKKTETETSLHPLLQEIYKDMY

## C=C(C)[C@@H]1CC[C@]2(C(=O)O)CC[C@]3(C)[C@H](CC[C@@H]4[C@@]5(C)CC[C@H](O)C(C)(C)[C@@H]5CC[C@]43C)[C@@H]12
[1]
  parasite growth, % of DMSO control: 60.5%

## C[C@@H](c1ncncc1F)[C@](O)(Cn1cncn1)c1ccc(F)cc1F
[1]
  parasite growth, % of DMSO control: 65.8%

## CC[C@H](C=C[C@@H](C)[C@H]1CC[C@H]2[C@@H]3CC=C4C[C@@H](O)CC[C@]4(C)[C@@H]3CC[C@]12C)C(C)C
[1]
  parasite growth, % of DMSO control: 84.3% [at 9.64 µM]

## O=C(O)c1ccccc1C(=O)Nc1ccc(-c2ccccc2)cc1
[1]
  parasite growth, % of DMSO control: 93.6%

## COC1CCC(N(C(=O)C2CCC(C)CC2)c2cc(C3=CCCCC3)sc2C(=O)O)CC1 (centres undefined)
[1]
  parasite growth, % of DMSO control: 31.6%

## CCCNC(=O)Nc1ccc(Oc2ncnc3cc(OC)c(OC)cc23)cc1Cl
[1]
  parasite growth, % of DMSO control: 38.8%

## Nc1nc2ccc(Cl)cc2c2nc(-c3ccco3)nn12
[2]
  Potency: 11.2 µM (active)
[3]
  Potency: inactive
  viability change: 11.1%

## Oc1ccccc1O
[2]
  Potency: 10 µM (active)
[4]
  Potency: 35.5 µM (active)
[5]
  Potency: inactive

## Nc1nc2[nH]c(=O)cnc2c(=O)[nH]1
[3]
  Potency: inactive
  viability change: -3.53%

## c1ccc2c(c1)-c1cccc3cccc-2c13
[6]
  activity change, negative = cytotoxicity: -25.7% (inactive)
[7]
  activity change, negative = cytotoxicity: -24% (inactive)
[8]
  outcome: inactive
[9]
  outcome: inactive
[10]
  outcome: inactive
[11]
  outcome: inactive
[12]
  outcome: inactive
[13]
  outcome: inactive
[14]
  outcome: inactive
[5]
  Potency: inactive
[15]
  Potency: inactive
[16]
  max response: -3.55%
[17]
  max response: -2.14% (inactive)
[18]
  activity change % (negative = inhibition): 3.57% (inactive)
[19]
  outcome: inactive
[20]
  Potency: inactive

## c1ccc(Nc2ccc3ccccc3c2)cc1
[7]
  activity change, negative = cytotoxicity: -27% (inactive)
[9]
  outcome: inactive
[11]
  outcome: inactive
[12]
  outcome: inactive
[13]
  outcome: inactive
[14]
  outcome: inactive
[4]
  Potency: inactive
[5]
  Potency: inactive
[15]
  Potency: inactive
[16]
  max response: -7.73% and -2.18%
[17]
  max response: 4.38% (inactive) and -18.9% (inactive)
[18]
  activity change % (negative = inhibition): -6.28% (inactive)

## CC(=O)/C=C/c1ccccc1
[6]
  activity change, negative = cytotoxicity: -5.72% (inactive)
[7]
  activity change, negative = cytotoxicity: -123% (active)
[8]
  outcome: inactive
[9]
  outcome: inactive
[10]
  outcome: inactive
[11]
  outcome: inactive
[12]
  outcome: inactive
[13]
  outcome: inactive
[14]
  outcome: inactive
[4]
  Potency: inactive
[5]
  Potency: inactive
[16]
  max response: -5.45%
[17]
  max response: 11.5% (inactive)
[19]
  outcome: inactive
[20]
  Potency: inactive

## Oc1ccccc1Cl
[6]
  activity change, negative = cytotoxicity: -11.6% (inactive)
[7]
  activity change, negative = cytotoxicity: -20.7% (inactive)
[8]
  outcome: inactive
[9]
  outcome: inactive
[10]
  outcome: inactive
[11]
  outcome: inactive
[12]
  outcome: inactive
[13]
  outcome: inactive
[14]
  outcome: inactive
[4]
  Potency: inactive
[5]
  Potency: inactive
[15]
  Potency: inactive
[16]
  max response: -10.5%
[17]
  max response: 10.4% (inactive)
[18]
  activity change % (negative = inhibition): -7.68% (inactive)
[19]
  outcome: inactive
[20]
  Potency: inactive

## N#C/C(=C\c1ccc(O)c(O)c1)C(=O)NCCCNC(=O)/C(C#N)=C/c1ccc(O)c(O)c1
[2]
  Potency: 2.24 µM (active)

## COC1=CC(=O)OC(CCc2ccc3c(c2)OCO3)C1 (centres undefined)
[6]
  activity change, negative = cytotoxicity: -20.1% (inactive)
[8]
  outcome: inactive
[10]
  outcome: inactive
[11]
  outcome: inactive
[12]
  outcome: inactive
[13]
  outcome: inactive
[14]
  outcome: inactive
[15]
  Potency: inactive
[18]
  activity change % (negative = inhibition): -2% (inactive)
[19]
  outcome: inactive
[20]
  Potency: inactive

## COc1cc([C@@H]2c3cc4c(cc3[C@H](O)C3COC(=O)[C@@H]32)OCO4)cc(OC)c1OC (some centres undefined)
[2]
  Potency: 11.2 µM (active)

## Brc1c(Br)c(Br)c2n[nH]nc2c1Br
[3]
  Potency: 18.4 µM (active)
  viability change: -14.6%

## CCOC(=O)c1ccccc1N
[6]
  activity change, negative = cytotoxicity: 3.3% (inactive)
[7]
  activity change, negative = cytotoxicity: -0.518% (inactive)
[8]
  outcome: inactive
[9]
  outcome: inactive
[10]
  outcome: inactive
[11]
  outcome: inactive
[12]
  outcome: inactive
[13]
  outcome: inactive
[14]
  outcome: inactive
[4]
  Potency: inactive
[5]
  Potency: inactive
[15]
  Potency: inactive
[16]
  max response: -2.66%
[17]
  max response: 10.1% (inactive)
[18]
  activity change % (negative = inhibition): 5.04% (inactive)
[19]
  outcome: inactive
[20]
  Potency: inactive

## CN1[C@@H](CC(=O)c2ccccc2)CCC[C@H]1C[C@H](O)c1ccccc1
[2]
  Potency: 3.98 µM (active)

## CC(C)COC(=O)c1ccccc1C(=O)OCC(C)C
[6]
  activity change, negative = cytotoxicity: -12.6% (inactive)
[7]
  activity change, negative = cytotoxicity: -26.2% (inactive)
[8]
  outcome: inactive
[9]
  outcome: inactive
[10]
  outcome: inactive
[11]
  outcome: inactive
[12]
  outcome: inactive
[13]
  outcome: inactive
[14]
  outcome: inactive
[4]
  Potency: inactive
[15]
  Potency: inactive
[16]
  max response: -12.2%
[17]
  max response: 12.8% (inactive)
[18]
  activity change % (negative = inhibition): 9.26% (inactive)
[19]
  outcome: inactive
[20]
  Potency: inactive

## CCCCCCCCCC[Si](C)(C)CCC(=O)NC(Cc1ccc(C)cc1)c1ccccc1 (centres undefined)
[2]
  Potency: 3.16 µM (active)
